# Compound activity (PubChem BioAssay)
# A selection: hits, their analogues and other compounds. The true share with any hit is near 7.5%.
# FLuc counter: qHTS profiling assay for firefly luciferase inhibitor/activator using purifed enzyme and Km concentrations of substrates (counterscreen for miR-21 project); purified FLuc, Km substrates, luminescence inhibition; Potency, µM (series often up to 57.5 µM), most hits filed as inhibitors; 6.9% of 360,000 active; Luciferin 4-monooxygenase (Photinus pyralis), P08659; note: nearly all actives have a fitted effect of over 55% in size
# Target sequence (P08659 whole entry, looked up): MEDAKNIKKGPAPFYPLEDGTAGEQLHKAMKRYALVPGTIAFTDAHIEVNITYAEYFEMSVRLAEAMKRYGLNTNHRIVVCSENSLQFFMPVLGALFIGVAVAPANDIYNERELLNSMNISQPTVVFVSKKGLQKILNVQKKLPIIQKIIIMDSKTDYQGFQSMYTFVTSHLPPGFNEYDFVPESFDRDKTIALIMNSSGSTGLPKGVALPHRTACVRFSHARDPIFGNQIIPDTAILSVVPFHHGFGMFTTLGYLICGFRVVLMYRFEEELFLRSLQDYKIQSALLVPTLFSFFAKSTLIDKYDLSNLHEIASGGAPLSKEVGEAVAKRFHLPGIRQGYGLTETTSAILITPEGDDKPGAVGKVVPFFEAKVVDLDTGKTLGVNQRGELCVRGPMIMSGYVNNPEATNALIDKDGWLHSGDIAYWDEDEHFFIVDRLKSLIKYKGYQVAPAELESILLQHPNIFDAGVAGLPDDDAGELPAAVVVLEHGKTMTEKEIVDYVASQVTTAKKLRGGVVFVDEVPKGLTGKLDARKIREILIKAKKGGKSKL
#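 Biochemical qHTS of compounds, final roughly 60 µM downward over six points, against 10 nM purified firefly luciferase using Km concentrations of substrates (10 uM D-luciferin, 10 uM ATP) in Tris acetate pH 7.5 buffer; luminescence output.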
# Luc counter: Counterscreen for Luciferase (Kinase-Glo TM) Inhibition; Luciferin 4-monooxygenase (Photuris pensylvanica), Q27757; Kinase-Glo luciferase, ATP luminescence, 8 min; Potency, µM (top dose mostly 38.3 µM), actives largely listed as inhibitors; 0.28% of 200,000 active; note: nearly all actives have a fitted effect of over 60% in size
#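 Light output from Kinase-Glo luciferase with luciferin and 10 uM ATP in 50 mM imidazole pH 7.2, KCl, MgCl2, Tween 20, BSA; compound pin-delivered, 8-min ambient incubation, then luminescence read.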
# SMN2 splice up: qHTS Assay for Enhancers of SMN2 Splice Variant Expression; HEK293 SMN2-luciferase splicing reporter, luminescence, 30-36 h; Potency, µM (highest dose often 46.1 µM), hits mostly activators; 2.8% of 210,000 active; note: nearly all actives have a fitted effect of over 55% in size
#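 HEK293 cells carry an SMN2 […]–luciferase reporter in which exon 7 inclusion puts luciferase in frame. Cells were plated 10-12 h before compound addition, then incubated 30-36 h at 37C. ONE-Glo luminescence was read; sodium butyrate at 4.5 mM final served as control.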
# Rab9 promoter act: qHTS Assay for Rab9 Promoter Activators. 2.8% of 320,000 active. Potency, µM (series often up to 9.22 µM), most hits filed as activators. Huh7 Rab9 promoter-luciferase reporter, luminescence, 24 h; note: nearly all actives have a fitted effect of over 60% in size
#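 Rab9 promoter-driven luciferase in stably transfected Huh7 cells; 1500 cells/well rested 2 h, exposed to compound in DMSO for 24 h at 37 °C, 5% CO2. Luminescence read 10 min after adding luciferase reagent at ambient temperature.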
# NPC1 prom act: qHTS Assay for NPC1 Promoter Activators. Huh7 NPC1 promoter luciferase reporter, 24 h. Potency, µM (top dose mostly 9.22 µM), most hits filed as activators. 2.4% of 320,000 active; note: nearly all actives have a fitted effect of over 60% in size
#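 Quantitative HTS used a cell-based reporter: Huh7 cells stably bearing the NPC1 promoter upstream of luciferase were treated with compounds for 24 h, and promoter activation was read as luminescence.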
# ELG1 genotoxic: qHTS screen for small molecules that induce genotoxicity in human embryonic kidney (HEK293T) cells expressing luciferase-tagged ELG1; HEK293T ELG1-luciferase reporter, luminescence, 16 h; Potency, µM (series often up to 46 µM), usual class: activators; 1.3% of 330,000 active; note: nearly all actives have a fitted effect of over 60% in size
#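 16 hr compound incubation (37 °C, 5% CO2) of HEK293T cells carrying luciferase-tagged ELG1; luciferase then measured by ONE-Glo luminescence after 30 min at RT.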
# Numbers stand for hits; . = inactive; ? = inconclusive; / = no result shown; [ ] = another dose, or the depositor's remark. Calls come from the whole dose curve; as a rule, active = well fitted curve in the direction sought with a large enough effect; inconclusive = small, poorly fitted or top-dose-only effect, or another doubt; inactive = no such curve, though single readings can be large; an effect the other way counts as inactive or inconclusive.
SMILES,FLuc counter,Luc counter,SMN2 splice up,Rab9 promoter act,NPC1 prom act,ELG1 genotoxic
O=C(c1cccnc1)N1CCN(c2ccc(Cl)cc2)CC1,.,.,.,.,.,.
Cc1cc(N/N=C/c2cccc(Cl)c2)nc(NCc2ccccc2)n1,?,.,.,.,.,.
COc1ccc(-c2noc(-c3cc(C(C)C)[nH]n3)n2)cc1,21.3µM,/,/,/,/,/
Cc1cccc2c(=O)oc(-c3ccccc3Cl)nc12,?,/,/,.,.,.
O=C(NCCc1ccccc1Cl)c1ccc2c(c1)nc1n2CCCCC1,0.54µM,/,/,/,/,/
CC1=NN(c2ccccc2)C(=O)[C@@H]1N=Nc1ccc(S(N)(=O)=O)cc1,/,.[7.66 µM],.[9.22 µM],/,/,/
Brc1ccc(/C=N/Nc2ccccc2)cc1,17µM,.,.,?,.,?
C/C(=N\NC(=O)c1sccc1C)c1ccncc1,17µM,/,/,3.2µM,?,10µM
CC(/C=N/NC(=O)c1ccccc1F)=C\c1ccccc1,3.38µM,/,/,1.12µM,1.12µM,?
Cc1cccc(-c2nc(C#N)c(N3CCC(C)CC3)o2)c1,.,/,/,.,.,.
Cc1ccc(C(=O)NCC(=O)OCc2c(F)cccc2Cl)cc1,12µM,/,/,.,.,.
CCCc1nc2oc3ccccc3c(=O)c2c(=O)n1-c1ccc(C)cc1,.,/,/,?,.,?
CCOc1ccc(/C=C/c2nc(C#N)c(N3CCN(c4ccc(OC)cc4)CC3)o2)cc1,.,/,.,/,/,/
O=C(COC(=O)/C=C/c1cccs1)Nc1ccc2ccccc2c1,.,.,/,.,.,.
Clc1ccc2nc(CSCc3ccccc3)cn2c1,7.57µM,.,12.6µM,2µM,1.58µM,?
CN(C)c1ccc(NC(=O)Nc2cccc(Cl)c2)cc1,1.3µM,.,13µM,1.8µM,2.2µM,?
CCOc1ccc(-c2nc3cc(NC(=O)COc4cccc(C)c4)ccc3o2)cc1,.,/,.,/,/,/
CCC(Cl)CC(Cl)C(Cl)C(Cl)C(Cl)C(C)Cl (stereo unspecified),/,/,.,/,/,/
Cc1ccc(NC(=O)/C=C/c2cccs2)c([N+](=O)[O-])c1,1.51µM,.,?,3.16µM,3.16µM,?
O=C1OCc2ccc(NC(=O)c3c(F)cccc3Cl)cc21,.,/,/,.,.,.
COC(=O)C(Cc1ccc(OC(=O)c2ccccc2Cl)cc1)N1Cc2ccccc2C1=O (stereo unspecified),?,.,.,4µM,?,.
Cc1ccc(Nc2nnc(SCC(=O)N(C)C3CCS(=O)(=O)C3)s2)cc1 (stereo unspecified),8.5µM,.,?,.,.,.
Cc1ccc(C(=O)NCCc2csc(-c3cccc(F)c3)n2)cc1C,19µM,/,/,/,/,/
FC(F)(F)c1ccccc1/C=N/N1CCN(Cc2ccccc2)CC1,19µM,.,.,.,.,.
COC(=O)c1sc(NC(=O)c2ccoc2C)nc1C,?,7.9µM,22µM,?,.,?
SMILES,FLuc counter,Luc counter,SMN2 splice up,Rab9 promoter act,NPC1 prom act,ELG1 genotoxic
O=C(NCCCCc1ccccc1)c1ccccc1F,?,/,/,.,.,.
Cc1ccc(NC(=O)c2cnccn2)c(Br)c1,21µM,/,/,?,?,?
CC(CCc1ccccc1)NS(=O)(=O)c1ccc(Cl)c(C(=O)O)c1 (stereo unspecified),.,/,/,.,.,.
COc1cc(NC(=O)CSC2=Nc3ccccc3N=C(c3ccc(F)cc3)C2)cc(OC)c1,.,/,/,/,/,/
CCCOc1ccc(NC(=O)c2cc3cc(C)ccc3[nH]2)cc1,.,/,/,?,1.8µM,.
Cc1nc(NC(=S)NC(=O)c2cccs2)ccc1Br,4.78µM,.,?,.,.,?
